20 molecules from PubChem BioAssay (EPA / NIEHS) can be followed below.

Molecules are shown by their SMILES. Records with an inconclusive call do not appear. Activity calls are given as the source filed them. How the source made its calls, unless noted: active means hit-call score of the fitted dose curve at least 0.9, where 1 is the maximum; inactive means score below 0.9.

The nature of assay [1]: CCTE_Shafer_MEA_acute_spike_number: CCTE's Neural Acute Assay for Total Number of Spikes, Shafer Lab (AID 2284008).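 On AC50: curve fitted for decrease in spike count so AC50 reflects inhibitors.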 In outline: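 Read-out is the total spike count over 40 min, expressed as percent change from each well's own pre-treatment baseline and fitted in the loss direction against DMSO. Rat cortical neurons were exposed at 0.03-40 uM on DIV 13 or 15.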
Assay [2] is described as follows: CCTE_Simmons_MITO_basal_resp_rate: CCTE's HepG2 Seahorse XF Respirometric Screening Assay at Basal Respiratory State, Simmons Lab (AID 2284001). The settings on record: actives raise or lower the signal. Put shortly: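 Readout is oxygen consumption rate after test compound injection, measured by Seahorse XF in HepG2 cells. Seven concentrations from 125 nM up to 100 uM final are tested, and activity in either direction is fitted against DMSO.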

A short description of assay [3]: CCTE_Simmons_MITO_max_resp_rate: CCTE's HepG2 Seahorse XF Respirometric Screening Assay at Maximal Respiratory State [uncoupled], Simmons Lab (AID 2284002). The settings on record: actives raise or lower the signal. Put shortly:
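Read-out is oxygen consumption rate at maximal respiration, taken after FCCP uncoupling of compound-treated HepG2 cells. Seven final concentrations from 125 nM to 100 uM were tested, each in three biological replicates.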

A short description of assay [4]: CCTE_Simmons_MITO_inhib_resp_rate: CCTE's HepG2 Seahorse XF Respirometric Screening Assay at Inhibited Respiratory State [full ETC block], Simmons Lab (AID 2284006). The conditions noted are these: actives raise or lower the signal. Put shortly: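 Seahorse respirometry, HepG2, 72 min total, 6-min mix/measure cycles. Cpd 125 nM–100 uM final ×7, n=3 biological. Sequential FCCP, rotenone/antimycin A; inhibited-respiration OCR, bidirectional fit vs DMSO.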

The nature of assay [5]: CCTE_Simmons_MITO_viability: CellTiter-Glo Viability Assessment for CCTE's HepG2 Seahorse XF Respirometric Screening Assay [post-hoc], Simmons Lab (AID 2284007; active means hit-call score of the fitted dose curve at least 0.9, where 1 is the maximum). In outline: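 Cytotoxicity readout: ATP quantitation via luciferase in HepG2 cells treated 90 min with seven titrated concentrations (125 nM to 100 uM, final). Curves fitted relative to DMSO negative control, three biological replicates per concentration.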
On the technique in general: Cellular ATP, detected with luciferase, serves as a proxy for viable cell number.

Consider `O=P(OC(CCl)CCl)(OC(CCl)CCl)OC(CCl)CCl`, for which the call in assay [1] was inactive.

The term AC50 denotes the concentration giving half of the maximal activity seen. On to `CCOC(=O)COc1ccc2c(c1)CC(NCC(O)c1cccc(Cl)c1)CC2` (stereo unspecified), for which the AC50 in assay [2] is 32.9 µM (active); in assay [3], 62.7 µM (active). Further, the outcome in assay [4] was inactive.

For `CCCCC(CC)COC(=O)CCCCCCCCC(=O)OCC(CC)CCCC` (stereo unspecified), the molecule was classed as inactive in assay [1].

As for `Cc1[nH]cnc1C[C@H]1CCc2c(C)c3ccccc3n2C1=O`, the AC50 in assay [2] is 30.5 µM (active); in assay [1] it was 4.12 µM (active). The result in assay [3], in assay [4] and in assay [5] was inactive.

Take `CC(C)=CCC/C(C)=C/CO`: in assay [2], the AC50 was 45.7 µM (active). Moreover, the outcome in assay [3] and in assay [4] was inactive.

In the case of `Cn1cnc([N+](=O)[O-])c1Sc1ncnc2nc[nH]c12`, in assay [1], the molecule was classed as inactive.

As for `Cn1c(=O)c2c(ncn2C)n(C)c1=O`, the result in assay [1] was inactive.

Consider `CCn1nc(Cc2ccccc2)cc1C1CCN(C[C@H]2C[C@H](N(C)[C@@H](C(=O)O)C(C)C)C[C@@H]2c2cccc(F)c2)CC1`, for which the AC50 in assay [2] is 27.8 µM (active). The molecule was called inactive in assay [3] and in assay [4].

As to `O=C(O)CCN(C1(C(=O)NO)CCCC1)S(=O)(=O)c1ccc(Oc2ccc(F)cc2)cc1`, in assay [1], the molecule was classed as inactive.

Consider `COc1ccc2sc(C(=O)Nc3nnn[nH]3)c(OC(C)C)c2c1`, for which the call in assay [2], in assay [3], in assay [4] and in assay [1] was inactive.

For `CC(C)CC(C)(O)C#CC(C)(O)CC(C)C` (stereo unspecified), the concentration at half-maximal activity (AC50) in assay [2] was 50 µM (active); in assay [3] it was 37.8 µM (active). Further, the molecule was called inactive in assay [4] and in assay [5].

Consider `Cc1c(-c2cccnc2)c2ccccc2n1CCCCC(=O)O`, for which the AC50 in assay [2] was 26.7 µM (active). For the same molecule, the outcome in assay [3], in assay [4] and in assay [5] was inactive.

For the molecule `CC[C@H]1CC[C@H](NCc2cc3c(cc2OC)[C@H]2C[C@H]2C(=O)N3C)[C@H](c2ccccc2)N1`, the AC50 in assay [1] was 3.07 µM (active).

As for `CC(C)=CCCC(C)=CC=O`, the molecule was called inactive in assay [2], in assay [3], in assay [4] and in assay [1].

As to `O=c1[nH]c2ccc(S(=O)CCN3CCC(Cc4ccc(F)cc4)CC3)cc2o1` (stereo unspecified), the values for the AC50 in assay [2] and in assay [3] were 49.7 µM (active) and 35.5 µM (active), respectively. Also, in assay [4], the result was inactive.

With `C=CCCCCCCCCC(=O)O`, in assay [2], the AC50 was 35.1 µM (active). The outcome in assay [3], in assay [4] and in assay [5] was inactive.

For the molecule `Cn1c(=O)cc(Oc2ccc(F)cc2F)c2cnc(NCC(C)(C)O)nc21`, the molecule was classed as inactive in assay [2], in assay [3], in assay [4] and in assay [5].

As to `Nc1cccc(N)c1`, the outcome in assay [2], in assay [3] and in assay [5] was inactive. For the same molecule, in assay [4], the AC50 is 28.7 µM (active).

Consider `COc1cccc(-c2ccc(/C=C\CN3CCCCCC3)cc2Cl)c1`, for which the outcome in assay [2] and in assay [4] was inactive. Besides, the AC50 was 65.8 µM (active) in assay [3] and 3.65 µM (active) in assay [1].

Turning to `CCCCCCCCCCCCc1ccccc1`, the molecule was classed as inactive in assay [1].
